“And” between values parts separate entries of the source, which are not always exact repeats. Identical values can stand only once. This is part of a sample that, as a whole, favours compounds with a hit. Of some 83,000 tested, about 20% had one in any assay.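 Note: values are percent growth. 100 is the growth of untreated cells, values between 100 and 0 indicate rising inhibition; between -100 and 0 indicates cell death.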 The source made the active and inactive calls. The calls were made as follows: active = growth percent below 10; inactive = the rest.
Tests used:
Experiment in all cases: NCI-60 one-dose screen, 48 h (100 = growth as untreated, 0 = no growth, -100 = all killed)
Conditions in all cases: 10 µM unless noted
[1] = test system: HCT-15 colon
[2] = test system: HT29 colon
[3] = test system: SNB-75 CNS
[4] = test system: SNB-19 CNS
[5] = test system: U251 CNS
[6] = test system: PC-3 prostate
[7] = test system: SK-MEL-5 melanoma
[8] = test system: UACC-62 melanoma
[9] = test system: LOX IMVI melanoma
[10] = test system: SK-MEL-2 melanoma
[11] = test system: EKVX NSCLC
[12] = test system: UO-31 renal
[13] = test system: TK-10 renal
[14] = test system: ACHN renal
[15] = test system: CAKI-1 renal
[16] = test system: A498 renal
[17] = test system: CCRF-CEM leukemia
[18] = test system: MOLT-4 leukemia
[19] = test system: SN12C renal
[20] = test system: SK-MEL-28 melanoma

| Compound | growth [1] | growth [2] | growth [3] | growth [4] | growth [5] | growth [6] | growth [7] | growth [8] | growth [9] | growth [10] | growth [11] | growth [12] | growth [13] | growth [14] | growth [15] | growth [16] | growth [17] | growth [18] | growth [19] | growth [20] |
| --- | --- | --- | --- | --- | --- | --- | --- | --- | --- | --- | --- | --- | --- | --- | --- | --- | --- | --- | --- | --- |
| Cc1cc(-c2ccc(NS(=O)(=O)c3ccccc3)c(C)c2)ccc1NS(=O)(=O)c1ccccc1 | 84.8% (inactive) and 84.9% (inactive) | 74.2% (inactive) and 99.7% (inactive) | 72.6% (inactive) and 105% (inactive) | 91.4% (inactive) and 101% (inactive) | 94% (inactive) and 95.2% (inactive) | 63.1% (inactive) and 78.7% (inactive) | 87.2% (inactive) | 55.8% (inactive) and 63.5% (inactive) | 84% (inactive) and 75% (inactive) | 85% (inactive) and 102% (inactive) | 61.5% (inactive) and 73.6% (inactive) | 66.7% (inactive) and 108% (inactive) | 83.4% (inactive) and 109% (inactive) | 81.2% (inactive) and 96.7% (inactive) | 61.3% (inactive) and 98.8% (inactive) | 90.8% (inactive) and 89.8% (inactive) | 80.5% (inactive) and 86.6% (inactive) | 41% (inactive) and 56.3% (inactive) |  |  |
| CCCCOc1cc(C(=O)NCCN(CC)CC)c2ccccc2n1 | 96.5% (inactive) and 100% (inactive) | 57.7% (inactive) and 92.4% (inactive) | 75.2% (inactive) and 88.9% (inactive) | 90.1% (inactive) and 91.9% (inactive) | 83.4% (inactive) and 92.2% (inactive) | 73.9% (inactive) and 96% (inactive) | 86.4% (inactive) and 94.5% (inactive) | 95.6% (inactive) and 90.1% (inactive) | 88.4% (inactive) and 110% (inactive) | 120% (inactive) and 99.6% (inactive) | 74.9% (inactive) |  | 100% (inactive) | 90.1% (inactive) and 99.7% (inactive) |  | 81.1% (inactive) and 95.4% (inactive) | 89.4% (inactive) | 98% (inactive) and 101% (inactive) | 86.7% (inactive) and 93.5% (inactive) |  |
| CNc1cc(-c2cccc(OC(F)(F)F)c2)nc2ccc(N3CCCC3)cc12 | 13.5% (inactive) and -8.32% (active) and 3.05% (active) | 5.99% (active) and 1.66% (active) and 1.06% (active) | 107% (inactive) and 76.5% (inactive) | 18.7% (inactive) and 12.2% (inactive) and 16.2% (inactive) | -42.1% (active) and -81.2% (active) and -79.4% (active) | -72% (active) and 8.8% (active) and 13.1% (inactive) | -77.4% (active) and -88.7% (active) and -70.6% (active) | -71.8% (active) and -74.8% (active) and -72.1% (active) | -64.1% (active) and -93.8% (active) and -90.1% (active) | 85.6% (inactive) and -78.5% (active) and -74.4% (active) | 84.1% (inactive) and 39.2% (inactive) and 11.9% (inactive) | 7.85% (active) and -81.2% (active) and 26.1% (inactive) | -55% (active) and -45.4% (active) and -12% (active) | -99.6% (active) and -99.5% (active) and -98.9% (active) |  | 77.2% (inactive) and 45.9% (inactive) and 47.7% (inactive) | -36.5% (active) and -23.4% (active) and -0.147% (active) | -38.6% (active) and -30.7% (active) and 2.3% (active) | -18.5% (active) and -44.5% (active) and -23.2% (active) |  |
| Cc1ncsc1CCO | 111% (inactive) and 106% (inactive) | 101% (inactive) and 95.6% (inactive) | 111% (inactive) and 91.5% (inactive) |  | 99.6% (inactive) and 99.8% (inactive) | 103% (inactive) and 98.3% (inactive) | 109% (inactive) and 98.2% (inactive) | 111% (inactive) and 95.5% (inactive) | 97.6% (inactive) and 103% (inactive) | 96.1% (inactive) and 107% (inactive) | 112% (inactive) and 99.6% (inactive) | 95.7% (inactive) and 89.7% (inactive) | 103% (inactive) and 89.4% (inactive) | 107% (inactive) | 101% (inactive) | 81.3% (inactive) and 97.6% (inactive) | 39.9% (inactive) and 121% (inactive) | 105% (inactive) and 116% (inactive) | 109% (inactive) and 96.6% (inactive) | 116% (inactive) and 104% (inactive) |
| O=C(O)CSCc1nc2ccccc2[nH]1 | 112% (inactive) | 103% (inactive) | 88.7% (inactive) | 97.4% (inactive) | 109% (inactive) | 95.5% (inactive) | 108% (inactive) | 93.9% (inactive) |  | 105% (inactive) | 117% (inactive) | 93.3% (inactive) | 121% (inactive) | 99.8% (inactive) | 107% (inactive) | 97% (inactive) | 93.7% (inactive) | 99.5% (inactive) | 93.1% (inactive) | 105% (inactive) |
| O=C1c2c(O)cc(O)cc2OC(c2ccc(O)c(O)c2)C1O (stereo not given) | 108% (inactive) | 110% (inactive) | 96.1% (inactive) | 101% (inactive) | 102% (inactive) | 96.4% (inactive) | 104% (inactive) | 106% (inactive) |  | 105% (inactive) | 119% (inactive) |  | 104% (inactive) | 105% (inactive) | 118% (inactive) | 107% (inactive) | 97.7% (inactive) | 107% (inactive) | 104% (inactive) | 108% (inactive) |
| O=[N+]([O-])c1ccccc1/C=N\Nc1ccccc1 | 42.5% (inactive) and 60.2% (inactive) | 102% (inactive) and 111% (inactive) | 71.4% (inactive) and 96% (inactive) | 96.2% (inactive) and 102% (inactive) | 84.7% (inactive) and 90% (inactive) | 63% (inactive) and 56.5% (inactive) | 90.3% (inactive) and 88.6% (inactive) | 18.7% (inactive) and 19.9% (inactive) | 71.7% (inactive) and 53.4% (inactive) | 86.9% (inactive) and 107% (inactive) | 69.3% (inactive) and 93.5% (inactive) |  | 118% (inactive) and 92.6% (inactive) | 61.4% (inactive) and 64.2% (inactive) | 71.9% (inactive) and 60.8% (inactive) |  | 65.1% (inactive) and 50.8% (inactive) | 76.4% (inactive) and 89.9% (inactive) | 84.9% (inactive) and 87.6% (inactive) |  |
| CC(=O)c1ccc2c(c1)N(CCCN1CCN(CCO)CC1)c1ccccc1S2 | 38.2% (inactive) and -17.3% (active) | 69.1% (inactive) and -22.6% (active) | 67% (inactive) and -12.1% (active) |  | 85.7% (inactive) and 20.6% (inactive) | 69.7% (inactive) and 24.2% (inactive) | 88.9% (inactive) and -99.1% (active) | 95.8% (inactive) and -58.7% (active) | 80.1% (inactive) and -85.2% (active) | 2.74% (active) and -42% (active) | 83.9% (inactive) and 60.6% (inactive) | 56.9% (inactive) and 2.41% (active) | 86.4% (inactive) and 27.5% (inactive) | 95.5% (inactive) and 30.7% (inactive) | 77.3% (inactive) and 15.7% (inactive) | 85.1% (inactive) and 28.6% (inactive) | 80.8% (inactive) and 16.2% (inactive) | 60.4% (inactive) and 4.26% (active) | 99% (inactive) and 53.6% (inactive) | 77.9% (inactive) and -91.7% (active) |
